In PubChem BioAssay AID624417 (National Center for Advancing Translational Sciences (NCATS), 2012):
The campaign covered roughly 410,000 compounds. About 6,400 (1.6%) were called active. Entries that show only a call come without a potency. Another 20% or so got no clear call; they are omitted. The sample holds actives, similar compounds and a random draw of the others, so the mix is not that of the screen. Unmarked numbers belong to inactive results. The call rests on the fitted dose curve; in most records, active means well fitted inhibition curve with a large enough effect; inconclusive means small, poorly fitted or top-dose-only effect; inactive means no such curve, though single readings can be large or run the other way.

Target: Glucagon-like peptide 1 receptor (Homo sapiens) (UniProt P43220)
Assay: qHTS of GLP-1 Receptor Inverse Agonists (Inhibition Mode); further: nearly all actives have a fitted effect of over 55% in size
Conditions: HEK293 GLP-1R CRE-luciferase, luminescence, 24 h, GLP-1R form is constitutively active; series mostly up to 38.3 µM
Summary of the method: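 Stable HEK293 clone (constitutively active GLP-1R + cAMP-response luciferase); 200 cells/uL plated, 12 h pre-culture, compound 24 hr, 37 deg C/5% CO2; detection reagent 12 min RT; luminescence.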
Potency means the concentration at half of the fitted maximal effect.

Glucagon-like peptide 1 receptor (Homo sapiens), sequence (P43220 whole entry, looked up): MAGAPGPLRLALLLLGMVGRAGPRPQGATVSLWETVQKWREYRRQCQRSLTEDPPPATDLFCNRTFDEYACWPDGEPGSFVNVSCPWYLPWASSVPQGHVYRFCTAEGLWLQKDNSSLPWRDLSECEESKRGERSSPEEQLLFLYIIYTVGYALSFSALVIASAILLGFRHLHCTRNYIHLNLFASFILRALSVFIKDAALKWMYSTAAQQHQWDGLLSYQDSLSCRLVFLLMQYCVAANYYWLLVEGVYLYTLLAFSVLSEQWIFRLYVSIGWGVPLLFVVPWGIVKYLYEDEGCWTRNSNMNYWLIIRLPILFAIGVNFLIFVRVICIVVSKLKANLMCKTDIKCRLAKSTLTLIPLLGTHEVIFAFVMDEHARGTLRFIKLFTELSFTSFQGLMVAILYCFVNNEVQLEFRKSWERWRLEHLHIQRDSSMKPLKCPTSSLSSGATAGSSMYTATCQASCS

SMILES | Potency | activity change, negative = inhibition
O=C(CCc1ccccc1)NCc1ccc2c(c1)CCN2C(=O)c1ccccc1 | inactive | 
Cc1ccc(C)c(NC(=S)NNC(=S)Nc2ccc(C(C)C)cc2)c1 | 3.55 µM (active) | 
Cc1cc(Cl)ccc1NNC(=O)c1snnc1C | 2 µM (active) | 
CN1OC[C@@H]2CN(C(=O)c3cccc4ccccc34)[C@H](c3ccc(N4CCCCC4)cc3)C[C@@H]21 | inactive | 
CS(=O)(=O)N1CCCCC1c1cc(C(=O)NCc2ccccc2)no1 (configuration not stated) | inactive | 
Cc1ccc2c(c1)N(C(=O)Nc1ccc(Br)cc1F)CCO2 | inactive | 
CCCNC(=O)C1(C)CCCN(C(=O)c2oc3ccccc3c2C)C1 (configuration not stated) | inactive | 
O=C(NC1(C(F)(F)F)N=C(c2ccccc2)N(C2CCCCC2)C1=O)c1ccccc1F (configuration not stated) | 11.2 µM (active) | 
COc1ccc(NC(=O)CCCOc2ccc(C(C)=O)cc2)cc1S(=O)(=O)N1CCCCC1 | inactive | 
CCCc1nc(NCc2ccc3c(c2)OCO3)c2nnn(Cc3ccccc3Cl)c2n1 | inactive | 
C[C@H](NC(=O)CC[C@H]1O[C@@H](n2ccc(=O)[nH]c2=O)[C@H](O)[C@@H]1O)c1cccc2ccccc12 | inactive | 
C/C(=N/NC(=S)Nc1ccccc1)c1ccc2c(c1)OCO2 | 3.16 µM (active) | 
COc1ccc(-c2nn(-c3ccccc3)cc2/C=C\C(=O)Nc2ccc(C(=O)O)cc2)cc1 | inactive | 
CC1(C(=O)Nc2cccc(Oc3ccccc3)c2)CCN1Cc1ccccc1Cl (configuration not stated) | 10 µM (active) | 
O=C(Nc1ccc(Cl)cn1)c1ccc2c(c1)OCCO2 | 7.08 µM (active) | 
COC(=O)c1ccc2nc(-c3ccc(C)cc3)c(Cc3ccc(OC)cc3C)n2c1 | inactive | 
Cc1ccc(S(=O)(=O)N(CC(=O)Nc2cccnc2)c2ccc(Br)cc2)cc1 | 11.2 µM (active) | 
Cc1ccc(NC(=O)CCNS(=O)(=O)c2ccc3c(c2)oc(=O)n3C)cc1C | inactive | 
COc1ccc(C(=O)C(OP(=O)(OC)OC)c2ccccc2OC)cc1 (configuration not stated) | inactive | 
CCOC(=O)c1cc(-c2sc(NC(=O)c3ccccc3)nc2C)n(CCO)n1 | inactive | 
CCOC(=O)C1(CCOc2ccccc2)CCN(Cc2ccc(C#CCCO)cc2)CC1 | 7.94 µM (active) | 
COc1ccc(N(CC(=O)Nc2ccc(F)c(F)c2)S(=O)(=O)c2c(C)[nH]c(=O)[nH]c2=O)cc1 | inactive | 
O=C(NCCC1=CCCCC1)C1CCN(Cc2cnn(-c3ccccc3)c2-n2cccc2)CC1 | 4.47 µM (active) | 
CCCCn1c(CCCNC(=O)CC)nc2ccccc21 | inactive | 
CCC(=O)N1CCCC1(C)C(=O)Nc1ccc2c(c1)CCN2C(C)=O (configuration not stated) | inactive | 

SMILES | Potency | activity change, negative = inhibition
NC(=O)CSc1nnc(-c2cccc(S(=O)(=O)N3CCOCC3)c2)o1 | inactive | 
CC(C)c1cc(Cn2c3ccccc3c(=O)n2C(C)Cn2cc(C3CC3)nn2)on1 (configuration not stated) | inactive | 
O=C(CSc1ncn[nH]1)Nc1nc2c(F)c(F)c(F)cc2s1 | inactive | 
Cc1ccc2nc(N(CCN(C)C)C(=O)C3=COCCO3)sc2c1 | inactive | 
CNc1cc(-c2c(OC)cccc2OC)ncn1 | inactive | 
Cn1nccc1C(=O)NC1CCCc2c1cnn2-c1ccc(F)cc1F (configuration not stated) | inactive | 
Nc1nc2ncccn2c1-c1ccccc1 | inactive | 
COc1cccc(-c2cnc3c(NC(C)=O)cc(-c4cccc(NC(C)=O)c4)cn23)c1 | inactive | 
CC(C)CNC(=O)C1(C)CCCN1C(=O)CSc1ccccc1 (configuration not stated) | inactive | 
CCCn1c(C)cc(C(=O)COC(=O)c2c(C)nn(-c3ccccc3)c2C)c1C | 10 µM (active) | 
CN(C)CCCNC(=S)N1CCC(c2nc3ccccc3[nH]2)CC1 | inactive | 
COc1ccc(NC(=O)C2(C)Cc3c(-c4ccc(C(N)=O)cc4)ccnc3O2)cc1 (configuration not stated) | inactive | 
Cc1nc(Nc2ccccc2F)c2nnn(Cc3ccccc3Cl)c2n1 | inactive | 
COc1ccc(OC)c(CN2C(=O)CCC2(C)c2nnnn2Cc2ccccc2)c1 (configuration not stated) | inactive | 
CCCCN(C=O)c1c(CC)nc2c(OCc3ccccc3C(=O)OC)cccn12 | inactive | 
COCCNc1nc(NCc2ccc(NC(C)=O)cc2)c2sccc2n1 | inactive | 
Cc1ccc(NC(=O)COC(=O)C2CC2)cc1S(=O)(=O)N1CCOCC1 | inactive | 
Cc1ccc([C@@H]2CC(=O)[C@@H]3CN(S(=O)(=O)c4ccc(C)cc4)[C@H](c4ccccc4F)C[C@@H]3N2S(=O)(=O)c2ccc(Cl)cc2)cc1 | inactive | 
Cc1ccccc1S(=O)(=O)NC(=O)C1(C)CCN1C(=O)Cc1ccc(Cl)cc1Cl (configuration not stated) | inactive | 
CCCCc1ccc(S(=O)(=O)NC(=O)C2(C)CCN2C(=O)c2c(C)noc2C)cc1 (configuration not stated) | inactive | 
CCN(C(=O)Nc1cccc2ccccc12)c1ccccc1 | inactive | 
O=C(Nc1nc2c(s1)CCCC2)c1ccccc1F | 4.47 µM (active) | 
CN(c1ccccc1)S(=O)(=O)c1cccc(C(=O)NNC(=O)c2ccncc2)c1 | inactive | 
OC[C@@H]1CN(Cc2cccs2)C[C@H](n2cnc3c(NC4CCCC4)ncnc32)O1 | inactive | 
Cc1ccc(S(=O)(=O)N2C[C@]3(O)C[C@@H]4C(=O)N(c5ccccc5)C(=O)[C@@H]4C[C@]3(OC(=O)NC3CC3)C2)cc1 | inactive | 

SMILES | Potency | activity change, negative = inhibition
COc1cc(Nc2nc(-c3ccc(OC)c(OC)c3)nc3ccccc23)cc(OC)c1 | 11.2 µM (active) | 
C[C@H]1CN(c2ccc(Br)cc2)C(=O)[C@@H]1CC(=O)Nc1ccc(Br)cc1 | inactive | 
CNS(=O)(=O)c1cccc(C(=O)NCC2CCCCC2)c1 | inactive | 
COn1c(-c2ccc(Cl)cc2Cl)nc2ncccc21 | inactive | 
CCCNC(=O)C1(C)CCN1C(=O)C1(c2ccccc2)CC1 (configuration not stated) | inactive | 
O=C(OCc1cn([C@@H]2C[C@H](c3ccc(Cl)cc3)N(Cc3cccs3)C[C@H]2O)nn1)c1ccccc1 | inactive | 
COc1cccc2sc(N(CCCN(C)C)C(=O)C(c3ccccc3)c3ccccc3)nc12 | 5.62 µM (active) | 
CSc1ncccc1C(=O)NCC(c1ccco1)N1CCCCC1 (configuration not stated) | inactive | 
CN(c1ccccc1)S(=O)(=O)c1cccc(NC(=O)Cc2c(F)cccc2Cl)c1 | 7.94 µM (active) | 
Cc1ccc(-c2ccc(C3=CC(=O)CC(C)(C)C3=O)cc2)cc1 | inactive | 
CCN(CC(=O)Nc1cc(Cl)ccc1C)C(=O)CN1C(=O)NC2(CCCC2)C1=O | inactive | 
Cc1ccc(CN(N=Nc2nonc2N)c2nonc2N)c(C)c1 | 2.82 µM (active) | 
CCN(CC)C(=O)C1CCCN(Cc2cccc(Cl)c2)C1 (configuration not stated) | inactive | 
CCN(CC)CCNC(=O)Cn1cnc2sc(C)c(S(=O)(=O)N3CCOCC3)c2c1=O | inactive | 
CN(C)CCN(C(=O)CN1C(=O)c2ccccc2C1=O)c1nc2cc3c(cc2s1)OCCO3 | inactive | 
CCOC1=C2CN(S(=O)(=O)c3ccc(C)cc3)[C@H](c3cccs3)C[C@H]2[C@H]2C(=O)N(c3ccccc3)C(=O)[C@H]2C1 | inactive | 
CCN(Cc1ccncc1)C(=S)Nc1ccccc1C | inactive | 
CN1CCN(C(=O)c2ccc(-c3cc4nc(NCc5cccnc5)n(C)c(=O)c4s3)cc2)CC1 | inactive | 
OCCc1ccc(NCCc2ccco2)cc1 | inactive | 
COc1ccc(N2C(=O)C(Cc3ccccc3)NC2=S)cc1 (configuration not stated) | inactive | 
O=C(NNc1ccccc1Cl)C(O)(c1cccc(C(F)(F)F)c1)c1cccc(C(F)(F)F)c1 | 3.98 µM (active) | 
Cc1ccccc1OCC(=O)Nc1ccc(S(=O)(=O)N2CCOCC2)cc1 | inactive | 
Nc1[nH]c(C(=O)c2ccccc2)c(-c2ccncc2)c1C(=O)NCc1cccc2ccccc12 | inactive | 
COc1ccc(C2CC(=O)NC(=O)C2)cc1 | inactive | 
CCN1C(=O)[C@H]2[C@@H](c3ccc(C)cc3)N3C(=O)N(c4cccc(Br)c4)C(=O)[C@@]3(CC)[C@H]2C1=O | inactive | 

SMILES | Potency | activity change, negative = inhibition
O=C(CCNS(=O)(=O)c1ccc(Br)cc1)NCC1CCCO1 (configuration not stated) | inactive | 
CN(Cc1ccccc1)C(=O)COC(=O)c1ccccc1Nc1ccccc1 | 12.6 µM (active) | 
COc1ccc(NC(=O)C2COc3ccccc3O2)cc1 (configuration not stated) | inactive | 
Cc1ccc(C(C)C)cc1OCCN1CCCC1 | inactive | 
CCOC(=O)c1cc2cc(OC)ccc2n1C1CCN(C)CC1 | inactive | 
CN(C)C(CNC(=O)c1cccc(C#N)c1)c1ccco1 (configuration not stated) | inactive | 
Cc1ccc2sc(N(CCN(C)C)C(=O)/C=C/c3cccs3)nc2c1C | inactive | 
C=CCOc1ccccc1CNn1c(C)n[nH]c1=S | inactive | 
O=C(O)C(=Cc1ccc([N+](=O)[O-])cc1)CCc1ccccc1 | inactive | 
O=C(NC1CCCC1)C1c2ccccc2OCC(=O)N1CC(F)(F)F (configuration not stated) | inactive | 
CCN(CC)C(=O)CN(c1cccc(OC)c1)S(=O)(=O)c1ccc(C)cc1 | inactive | 
CCN(CC)S(=O)(=O)c1ccc(Cl)c(C(=O)NCCN2CCOCC2)c1 | inactive | 
COc1ccc(S(=O)(=O)N(C)C[C@H]2OCc3cnnn3CCCC(=O)N([C@H](C)CO)C[C@H]2C)cc1 | inactive | 
Cc1ccc2cccc(NC(=O)c3cccc4ccccc34)c2n1 | 11.2 µM (active) | 
Cc1ccn2c(-c3csc(Nc4ccc(C(=O)O)cc4)n3)c(C)nc2c1 | inactive | 
CC(=O)N1Cc2cc(C(=O)NCc3cccc(F)c3)nc(-c3cccc(C4=CCCC4)c3)c2[C@H]1CCO | inactive | 
Cc1cc(C)c2nc(N(CCN(C)C)C(=O)/C=C/c3cccs3)sc2c1 | inactive | 
CC(=O)Nc1cncc(-c2ccccc2CO)n1 | inactive | 
COc1ccc(OC)c(C(=O)NC2CCCc3c2cnn3-c2cc(C)cc(C)c2)c1 (configuration not stated) | 10 µM (active) | 
N#C/C(=C\c1ccc(-c2cccc([N+](=O)[O-])c2)o1)C(=O)NCCN1CCOCC1 |  | 31.2% [at 7.66 µM]
CCOCCCNCc1cc(Br)ccc1OCC | inactive | 
O=S(=O)(c1ccc2ccccc2c1)N1CCN(S(=O)(=O)N2CCOCC2)CC1 | inactive | 
